A selection: hits, their analogues and other compounds. The true share with any hit is near 1.5%.
TLR9-MyD88 inh: inhibitors of human TLR9-MyD88 binding | CHO BLA complementation TLR9-MyD88, CCF4 FRET ratio | AID 504734 | inhibition, % at 4.98 µM | Q9NR96+Q99836 | hit rate 0.21% among 340,000;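 active = inhibition above the mean over all tested compounds plus 3 SD, cut at about 21% in these data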;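 also: 0% = DMSO only wells and 100% = clavulanate BLA inhibitor control wells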
TLR4-MyD88 BLA: TLR4-MyD88 interaction inhibition in cells; O00206+Q99836; HeLa CL3-4 TLR4/MyD88 BLA complementation, FRET ratio; inhibition, % at 8.4 µM; hit rate 0.18% among 200,000; AID 861; in the data active = inhibition above about 25%;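 also: 0% = vehicle and 100% = reference inhibitor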
ABHD5 PLIN5 PPI: inhibitors of human ABHD5-perilipin-5 interaction; hit rate 0.78% among 360,000; Split G. princeps luciferase complementation, luminescence, 4 h; Q00G26+Q8WTS1; inhibition, % at 4 µM;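 active = inhibition above the mean inhibition across every tested compound plus 3 SD, cut at about 22% in these data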;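 also: 0% = DMSO only wells and the 100% control is not disclosed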
NOD2 RIPK2 PPI: blocks binding of human NOD2 to RIPK2 | O43353 | CHO BLA complementation NOD2-RIPK2, CCF4 ratio | inhibition, % at 4.98 µM | hit rate 0.38% among 360,000; in the data active = inhibition above about 21%;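 also: 0% = vehicle only and 100% = reference blocker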
B2AR ag: agonists of human beta-2 adrenergic receptor inducing internalization | response, % (concentration not given with the values) | hit rate 0.43% among 340,000 | P07550 | Am2.2-beta2AR cells, FAP receptor internalization, flow cytometry | AID 504454;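 active = response above a set limit, near 3 SD of response in nonfluorescent compounds, cut at about 42% in these data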
NTR1 agonist: NTR1 (human) agonism | P30989 | hit rate 0.17% among 330,000 | activation, % at 20 µM | NTR1-U2OS beta-arrestin-GFP spot imaging, agonist mode;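 active = activation at or above 40% of the spot to cytoplasm intensity ratio, with at least 20 cells analyzed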;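 also: 0% = DMSO without peptide and 100% = 100 nM NTR1 peptide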
Target sequence (P30989 whole entry, looked up): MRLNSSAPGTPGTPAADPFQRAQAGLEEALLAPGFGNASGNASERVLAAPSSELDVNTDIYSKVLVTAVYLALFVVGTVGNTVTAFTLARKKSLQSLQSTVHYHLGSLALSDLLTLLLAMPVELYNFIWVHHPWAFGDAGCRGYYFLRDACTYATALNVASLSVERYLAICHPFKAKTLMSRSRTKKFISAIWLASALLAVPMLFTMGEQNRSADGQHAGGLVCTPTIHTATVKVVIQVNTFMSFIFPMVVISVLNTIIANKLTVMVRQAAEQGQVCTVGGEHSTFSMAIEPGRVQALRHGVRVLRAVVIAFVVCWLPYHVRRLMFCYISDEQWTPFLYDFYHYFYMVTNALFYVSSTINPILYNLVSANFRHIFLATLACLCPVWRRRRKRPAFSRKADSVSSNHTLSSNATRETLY
TLR9-MyD88 conf: TLR9-MyD88 interaction inhibition, confirmation. shares compounds with TLR9-MyD88 inh. inhibition, % at 4.98 µM. hit rate 51% among 680. CHO TLR9/MyD88 BLA complementation, CCF4 FRET ratio;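 active = mean inhibition across three repeats above about 21% taken from the earlier screen, limit read from the data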;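 also: blue over green emission ratio reports constitutive TLR9 MyD88 association via BLA complementation; 0% = DMSO vehicle wells and 100% = clavulanate BLA inhibitor wells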
BLA counter-1: non-selective beta-lactamase inhibitors in TLR9-MyD88 counter-screen. shares compounds with TLR9-MyD88 inh. CHO-BLA cells, CCF4 FRET ratio, BLA reporter. inhibition, % at 4.98 µM. hit rate 7% among 680. AID 540251;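 active = mean inhibition above a 50% cutoff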;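 also: counterscreen of TLR9-MyD88 hits on CMV-driven BLA in CHO-K1 cells; 0% = DMSO alone and 100% = clavulanate blocking BLA; higher means less blue over green ratio so more BLA blockade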
TLR9 CHO cytotox: CHO cell toxicity counter-screen for TLR9-MyD88 inhibitors; shares compounds with TLR9-MyD88 inh; TLR9-MyD88 CHO cells cytotoxicity, luminescence; inhibition, % at 4.98 µM; hit rate 39% among 680; in the data active = inhibition above about 11%
ABHD5 PLIN5 conf: ABHD5-PLIN5 interaction inhibition, confirmed; shares compounds with ABHD5 PLIN5 PPI; biochemical ABHD5-PLIN5 interaction, luminescence; inhibition, % at 4 µM; hit rate 67% among 2,200; AID 651612; in the data active = inhibition above about 23%;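 also: 0% = DMSO vehicle wells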
HNF4 split-luc: active in HNF4 split-luciferase counter-screen for ABHD5-PLIN5 inhibitors | shares compounds with ABHD5 PLIN5 PPI | HNF4 dimerization, luminescence, biochemical | inhibition, % at 4 µM | hit rate 77% among 2,200 | AID 651674;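 active = mean inhibition across replicate wells exceeding the computed hit threshold, cut at about 13% in these data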;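 also: light from luciferase halves that rejoin when HNF4 fusion proteins dimerize; 0% = DMSO only wells and the 100% control is not given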
NOD2 RIPK2 conf: confirmation of human NOD2-RIPK2 interaction inhibitors | shares compounds with NOD2 RIPK2 PPI | CHO cells, NOD2-RIPK2 BLA complementation, CCF4 FRET | inhibition, % at 4.98 µM | hit rate 70% among 1,200 | AID 624370;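 active = mean inhibition across replicates above a set limit taken from the earlier primary screen, cut at about 21% in these data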;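 also: 0% = DMSO-only wells and the high end = clavulanate BLA-blocked wells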
BLA counter-2: hits BLA reporter in NOD2-RIPK2 inhibitor counterscreen; AID 624371; CHO BLA reporter, CCF4 FRET ratio; shares compounds with NOD2 RIPK2 PPI; inhibition, % at 4.98 µM; hit rate 57% among 1,200;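 active = mean inhibition above the low-control mean inhibition plus three low-control SD, cut at about 11% in these data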;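 also: 0% = DMSO only wells and 100% = clavulanate high control wells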
* marks the source's active call; other numbers are inactive results; . = not tested or not shown.

SMILES	TLR9-MyD88 inh	TLR4-MyD88 BLA	ABHD5 PLIN5 PPI	NOD2 RIPK2 PPI	B2AR ag	NTR1 agonist	TLR9-MyD88 conf	BLA counter-1	TLR9 CHO cytotox	NOD2 RIPK2 conf	BLA counter-2	others
Oc1ccc(C2C=C(c3ccc(F)cc3)Nc3ncnn32)cc1 (centres undefined)	39.8*	.	4.7	50.5*	7.2	.	6.8	4.0	-0.4	37.4*	45.6*
S=C(NCc1ccccn1)NN=Cc1ccccn1	-10.2	.	-16.0	-15.8	-0.7	.	.	.	.	.	.
CCN(CC)c1ccc(/C=N/NC(=O)c2cc(C)nc3ccccc23)cc1	-6.7	.	2.9	5.1	3.0	0.8	.	.	.	.	.
N#C/C(=C\c1ccc(Sc2ccc(Cl)cc2)o1)c1nc2ccccc2[nH]1	34.4*	20.9	-9.2	33.9*	-5.1	.	19.4	23.6	2.4	39.4*	42.6*
O=[N+]([O-])c1c(Nc2ccccc2O)cc(Cl)c2nonc12	32.6*	.	63.3*	83.3*	105.3*	0.1	56.2*	-5.8	99.7*	96.9*	-8.4
CC1(C)OC2CC3C4CCC5=CC(=O)C=CC5(C)C4(F)C(O)CC3(C)C2(C(=O)CO)O1 (centres undefined)	.	.	10.4	-12.4	.	.	.	.	.	.	.
O=[N+]([O-])c1ccc(N2N=C(c3ccccc3)CC2c2ccccc2O)cc1 (centres undefined)	39.5*	.	-1.8	39.0*	-136.6	0.1	32.6*	37.7	5.8	51.3*	64.8*
Cc1ccccc1Oc1cc(-n2ncc(Cl)c(Cl)c2=O)ncn1	34.6*	-8.3	9.2	25.5*	25.7	.	38.4*	23.7	98.8*	75.6*	-3.5
Cc1cccc2sc(N(CCCN(C)C)C(=O)c3ccco3)nc12	-2.4	2.8	17.9	5.7	12.6	-1.1	.	.	.	.	.
CCCCCn1c2c(c(=N)c3ccccc31)CCC2	-3.6	.	-2.9	-12.8	-12.7	3.4	.	.	.	.	.
Cc1ccc(CNC(=O)c2cccc3c2C(=O)c2ccc(N4CCCCC4)cc2S3(=O)=O)cc1	25.0*	.	11.1	27.4*	-3.8	2.9	12.3	13.3	-0.1	31.0*	33.3*
CC(=O)Oc1ccc(-c2cc3c(OC(C)=O)cc(OC(C)=O)cc3oc2=O)cc1	37.0*	.	-3.4	41.5*	-3.7	-4.3	22.9*	25.7	3.4	52.9*	56.9*
Cc1ccccc1NS(=O)(=O)c1cccc2nonc12	-13.6	.	6.8	-7.2	4.7	1.1	.	.	.	.	.
CCC1(O)C(=O)OCc2c1cc1n(c2=O)Cc2cc3cc(O)ccc3nc2-1 (centres undefined)	29.5*	.	4.1	26.0*	6.7	.	18.6	20.5	63.3*	42.4*	33.5*
Cc1cccc(N2C(=O)c3cccc4c(N)ccc(c34)C2=O)c1	31.6*	.	4.6	34.9*	2.2	-0.6	18.9	20.5	1.5	36.5*	44.0*
CC1(C(=O)Nc2ccc3ccccc3c2)CCC(=O)N1CCCn1ccnc1 (centres undefined)	.	.	-1.1	-4.7	.	.	.	.	.	.	.
CCN(CC)c1ccc(C(=C2C=CC(=[N+](CC)CC)C=C2)c2ccccc2)cc1	52.6*	.	97.8*	41.0*	59.3*	.	83.0*	18.2	100.8*	32.3*	22.0*	ABHD5 PLIN5 conf=102.5*;HNF4 split-luc=109.4*
CS(=O)(=O)c1nc(-c2ccc(F)cc2)cc(C(F)(F)F)n1	40.0*	15.2	51.3*	62.1*	72.8*	.	34.6*	8.0	97.4*	62.0*	12.4*	ABHD5 PLIN5 conf=63.4*;HNF4 split-luc=98.8*
O=c1c(Br)ccc(Br)cc1Br	65.5*	.	83.9*	85.3*	70.0*	.	68.5*	39.3	98.2*	100.9*	47.8*	ABHD5 PLIN5 conf=101.3*;HNF4 split-luc=110.8*
Cc1cc(C(=O)CSc2nnnn2-c2ccc(O)cc2)c(C)n1Cc1ccc2c(c1)OCO2	-2.6	-1.6	1.9	-1.6	7.0	6.5	.	.	.	.	.
CC1=C(C(=O)N(C(C)C)C(C)C)CC(CC(=O)NCc2ccco2)C(=O)N1Cc1ccc(C(C)(C)C)cc1 (centres undefined)	.	.	2.6	13.9	.	.	.	.	.	.	.
O=C(/C=C/c1ccco1)NC(=S)Nc1ccc(C(=O)O)cc1	-8.0	.	3.7	0.8	-1.0	0.1	.	.	.	.	.
CCCNC(=O)c1nnsc1S(=O)c1ccc(Cl)cc1 (centres undefined)	48.2*	9.3	74.9*	80.3*	50.3*	6.6	48.7*	4.0	100.4*	85.1*	24.8*	ABHD5 PLIN5 conf=96.3*;HNF4 split-luc=107.9*
O=C(/C=C/c1cccc(Cl)c1)c1ccc([N+](=O)[O-])o1	25.8*	.	95.8*	52.1*	65.8*	-1.1	21.4*	4.0	95.6*	87.8*	19.4*	ABHD5 PLIN5 conf=103.5*;HNF4 split-luc=110.2*
O=C1c2cccc3cccc(c23)C(=O)N1Cc1cccnc1	8.7	.	-0.6	-5.6	-0.8	-0.4	.	.	.	.	.
SMILES	TLR9-MyD88 inh	TLR4-MyD88 BLA	ABHD5 PLIN5 PPI	NOD2 RIPK2 PPI	B2AR ag	NTR1 agonist	TLR9-MyD88 conf	BLA counter-1	TLR9 CHO cytotox	NOD2 RIPK2 conf	BLA counter-2	others
CC1(C(=O)NS(=O)(=O)c2cccc(C#N)c2)CCN1C(=O)C1(c2ccccc2)CC1 (centres undefined)	.	.	1.6	-1.7	.	.	.	.	.	.	.
CCOc1ccc2nc(N(CCN(C)C)C(=O)c3cc4ccccc4cc3OC)sc2c1	8.4	.	13.3	-3.5	1.8	2.1	.	.	.	.	.
CCOC(=O)C1=C(C)Nc2sc(C(=O)c3ccc(OC)cc3)c(N)c2C1c1ccc(C(=O)OC)cc1 (centres undefined)	44.4*	10.1	-5.4	39.3*	9.0	-0.9	-1.1	8.8	6.9	5.4	20.0*
O=C(Nc1ccc([N+](=O)[O-])cc1)C(c1ccccc1)c1ccccc1	-3.9	.	-6.8	13.7	.	.	.	.	.	.	.
CC(=O)OCCNc1cc(Sc2nc3ccccc3[nH]2)c2nonc2c1[N+](=O)[O-]	56.0*	8.6	60.0*	89.0*	26.2	.	60.2*	3.4	98.9*	89.8*	37.9*	ABHD5 PLIN5 conf=70.7*;HNF4 split-luc=112.1*
COc1ccc(N2C(=O)c3ccccc3NC(=O)C2C(=O)Nc2ccc(N3CCOCC3)cc2)cc1 (centres undefined)	.	.	1.4	-9.9	.	.	.	.	.	.	.

High-throughput results (PubChem)
